High-throughput results from PubChem BioAssay.
VACV mCherry inh – vaccinia inhibition (mCherry reporter); Vaccinia virus mCherry reporter infection, fluorescence; Potency, µM (top dose mostly 36.5 µM), without a hit: at the top dose activity change, negative = inhibition, hits mostly inhibitors; 0.63% of 310,000 active; calls by dose curve; tested in A549 cells; note: potency is the fitted concentration of half-maximal effect; nearly all actives have a fitted effect of over 35% in size
Vaccinia Venus – vaccinia inhibition (Venus reporter). Potency, µM (highest dose often 36.5 µM), for inactives: at the highest dose activity change, negative = inhibition, actives largely listed as inhibitors. 0.46% of 330,000 active. Vaccinia virus Venus reporter expression, fluorescence; calls by dose curve; tested in A549 cells; note: potency is the fitted concentration of half-maximal effect; nearly all actives have a fitted effect of over 30% in size
HCMV antiviral – human cytomegalovirus inhibition; HFF cells, HCMV-luciferase reporter, 72 h; stronger effect = lower value; activity change, negative = inhibition, % at 57.5 µM; 4.5% of 410,000 active; in the data active = activity change below about -60%; inconclusive = no clear call, values can overlap the other calls; inactive = above about -39%
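After 16 h attachment at 37C, HFF cells received test compound and HCMV-luciferase (1 PFU/cell); reporter luminescence read 72 h later, data normalized against buffer-only and known inhibitor Salinomycin.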
FMDV inh – blocks foot and mouth disease virus. FMDV antiviral cell-based qHTS. Potency, µM (doses to about 57.9 µM), inactives show at the top dose activity change, negative = inhibition, most hits filed as inhibitors. 1.2% of 410,000 active. AID 1159524; calls by dose curve; tested in HEK293T cells; note: read-out not given here; potency is the fitted concentration of half-maximal effect; nearly all actives have a fitted effect of over 45% in size
HCV inhibitor – inhibitors of hepatitis C virus infection | Huh7.5.1 HCVcc-Cre infection, luciferase reporter, 44 h | Potency, µM (doses to about 41.8 µM), for the others: top-dose activity change, negative = inhibition, hits mostly inhibitors | 3.4% of 340,000 active; active = well fitted inhibition curve with a large enough effect; inconclusive = small, poorly fitted or top-dose-only effect, or another doubt; inactive = no such curve, though single readings can be large or run the other way; note: potency is the fitted concentration of half-maximal effect
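Whole-lifecycle infectious HCVcc-Cre system; cells 1,000/well, compound then virus (~0.5 moi) added 4 h after plating, 44 h culture. Luciferase read 15 sec following 15 min substrate incubation, room temp.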
Starred values were filed as active, the others as inactive; i = inactive; u = inconclusive; x = no result shown; [ ] = another dose, or the depositor's remark. Hits are enriched below; roughly 7.3% of the tested compounds scored in any of these assays. % is set by controls: 0 for no effect and ±100 for the full control effect.

SMILES	VACV mCherry inh	Vaccinia Venus	HCMV antiviral	FMDV inh	HCV inhibitor
CCOC(=O)N1CCN(C(=O)N2CCOCC2)CC1	-10%	-8%	2	-1%	6%
O=C1Nc2cc(C(=O)N3CCC4(CC3)OCCO4)ccc2S/C1=C\c1ccccc1	-23%	-12%	-27	-8%	u
CCOc1ccc2c(c1)C(=NNC(=O)c1ccncc1)c1cc(OCC)ccc1-2	i	6%	-95*	-24%	-4%
Cc1ccc(-c2[nH]ncc2/C=N/n2c(COc3ccccc3)nc3ccccc3c2=O)cc1	-20%	u	-78*	-23%	11µM*
COc1ccc(C(C(=O)NCc2ccccc2)N(C(=O)c2snc(C(N)=O)c2N)c2ccccc2OC)cc1OC (centres undefined)	-18%	-3%	-75*	-10%	1%
O=C(CCN1C(=O)COc2ccccc21)N1CCCCC1	-15%	0%	-4	39%	-6%
COCCn1c(=O)c(-c2ccc(Cl)cc2)nc2cnc(OC)nc21	x	x	x	-14%	x
COC(=O)C1(C)COP(=O)(NC23CC4CC(CC(C4)C2)C3)OC1 (centres undefined)	-15%	-5%	-16	-17%	30%
CC(C)(C)c1cc(C(=O)Nc2ccc(F)cc2)n(Cc2ccc(F)cc2)n1	x	x	-92*	u	11µM*
COc1cc(C(=O)NCc2cc(C)nc3ccccc23)cc(OC)c1OC	i	-2%	74	u	-4%
O=C1c2ccccc2C(=O)N1CCc1nc2ccccc2c(=O)n1Cc1ccco1	x	-8%	29	28µM*	19%
CCN(CC)C(=O)c1cccc(-c2csc(C(C)(O)c3ccc(F)c(F)c3)n2)c1 (centres undefined)	u	u	x	25µM*	x
Nc1c(Br)cc(Br)c2c1-c1ccc([N+](=O)[O-])cc1C2	i	-13%	-80*	-9%	u
O=C(CN(c1ccc(Cl)cc1)S(=O)(=O)c1ccc(Cl)c([N+](=O)[O-])c1)NCCc1ccc(F)cc1	u	-8%	25	-20%	u
O=C(COC(=O)c1ccc(Br)o1)NCc1ccc2c(c1)OCO2	i	-14%	7	-17%	-7%
CCOC(=O)N1CC(C)N(CC(O)CN2CCOCC2)CC1C (centres undefined)	-13%	-1%	-88*	0%	4%
O=C(NCc1ccncc1)c1cc2ccccc2nc1Cl	-6%	0%	-79*	-11%	-5%
COc1ccc(CNC(=O)CCNC(=O)c2ccc(C(C)(C)C)cc2)cc1OC	i	-11%	u	-15%	2%
CC(=O)Nc1ccc(S(=O)(=O)NCCC(=O)OC(C)C(=O)NC2(C#N)CCCCC2)cc1 (centres undefined)	x	x	133	1%	-22%
COc1ccc(CC(=O)Nc2ccc(-c3cn4cccc(C)c4n3)cc2)cc1OC	x	u	-17	-30%	10µM*
Cc1cc2oc3c(c(=O)c2cc1C)C1(C(=O)N(C)c2ccccc21)N(CCO)C3=O (centres undefined)	-9%	-5%	11	0%	x
O=C(Nc1nc(-c2cccs2)cs1)c1cccc(S(=O)(=O)N2CCCCC2)c1	u	u	105	-9%	11µM*
O=C(OCc1ccccc1)c1cc(S(=O)(=O)N2CCCCC2)ccc1N1CCOCC1	-2%	-16%	-23	u	u
Cc1cc(/C=N/n2c(COc3ccccc3)nc3ccccc3c2=O)c(O)c([N+](=O)[O-])c1	28µM*	u	-63*	-29%	u
C[C@H](NC(=O)OC(C)(C)C)C(=O)N/N=C/C1=Cc2ccccc2OC1	x	x	-78*	-3%	-17%
SMILES	VACV mCherry inh	Vaccinia Venus	HCMV antiviral	FMDV inh	HCV inhibitor
COc1ccc(C(=O)Nn2c(SCC(=O)c3ccc(Cl)cc3)nc3ccccc3c2=O)cc1	x	x	-17	-28%	-6%
Cc1cc2c(SCC(=O)Nc3cccc(O)c3)ncnc2s1	i	4%	54	-3%	22%
Cc1ccc(C(=O)Nc2ncc3c(Cl)cccc3n2)cc1	-9%	-18%	-90*	10µM*	-25%
COc1ccc(C(=O)NCCS(=O)(=O)NCc2ccccc2)cc1	i	-9%	-98*	25%	-1%
Cn1c(-c2cccnc2)cc2cnc(Nc3ccc4c(c3)OCCO4)cc21	x	x	43	x	x
Cc1cc(NC(=O)CSc2nc(C)c(C)c(=O)[nH]2)no1	-5%	-11%	-13	4%	19%
Cn1cccc1/C=C1\CCC/C(=C\c2cccn2C)C1=O	x	x	75	-16%	13µM*
N/C(=N/O)c1ccccc1N1CCC(Cc2ccccc2)CC1	x	x	-91*	52%	4%
c1csc(CNc2ncncc2-c2ccc3c(c2)OCO3)c1	i	0%	x	-4%	x
O=C(NC(c1ccc(Cl)cc1)c1cnccn1)C1CCN(Cc2cccc(C(F)(F)F)c2)CC1 (centres undefined)	i	u	u	-4%	x
CCOc1ccc(-n2nc3ccc(N)cc3n2)cc1	x	x	-93*	u	-26%
COC(=O)c1c(OCc2cccnc2)cc(=O)n2c1CCN(C(=O)c1ccc(OC)c(F)c1)CC2	i	-11%	x	-5%	x
O=CNc1ccc2c(c1)Cc1cc([N+](=O)[O-])ccc1-2	-1%	1%	0	17%	u
COc1cc(Cl)c(NS(=O)(=O)c2ccc3c(c2)CC(C)N3C(=O)C2CCC2)c(OC)c1 (centres undefined)	-18%[7.34 µM]	-20%[7.34 µM]	-86*	u	x
O=S(=O)(Oc1ccccc1N1CCCCC1)c1ccccc1	-14%	-10%	-61*	0%	-12%
O=C(NCCc1ccccn1)c1cc(-c2ccc(Cl)c(Cl)c2Cl)nc2ccccc12	u	u	u	40µM*	u
Cc1ccccc1N(CC(=O)N1CCN(Cc2ccccc2)CC1)S(C)(=O)=O	-13%	-6%	-22	-12%	x
COC(=O)c1ccc2c(=O)n(Cc3ccco3)c(SCC(=O)Nc3ccc(C)c(Cl)c3)nc2c1	x	x	-63*	-16%	10%
CN(CC1CCCN(CCc2ccc(Cl)cc2)C1)C(=O)c1ccco1 (centres undefined)	-10%	-4%	-8	-18%	u
Cc1ccc(C)c(N2CCN(C(=O)C3CCC(CNS(=O)(=O)c4ccc(Br)s4)CC3)CC2)c1 (centres undefined)	-17%	-12%	-22	u	x
COc1ccc(CC(=O)Nc2cccc(-c3ccc4nncn4n3)c2)cc1OC	-7%	-22%	0	18µM*	u
COc1ccc(C(=O)NCCS(=O)(=O)NCCc2ccccc2)cc1	i	-18%	50	40%	-3%
O=C(COC(=O)c1ccc(F)cc1F)NCc1ccc2c(c1)OCO2	i	-5%	-15	1%	3%
CC1CC(C)CN(S(=O)(=O)c2ccccc2[N+](=O)[O-])C1 (centres undefined)	i	-14%	-72*	-10%	5%
CC1CCCCN1C(=O)c1cnn2c1NC(=C1CC1)C=C2C(F)F (centres undefined)	i	-11%	x	x	x
CC(=Nc1ccccc1)C1=C(O)C(Cc2ccc(O)cc2)NC1=O (centres undefined)	-15%	u	-69*	-14%	21%
CCCCc1c(C(=O)O)cc(OC)cc1C(=O)O	x	x	47	-14%	-3%
